Source: PubChem (Broad Institute)
In the library only some 3.9% were active in any assay of this set; here they are far more common.
NSD2 inh: NSD2 (human) methyltransferase inhibition; O96028; NSD2 peptide methylation, AlphaScreen, 120 min; inhibition, % at 12.5 µM; actives 0.54% (n = 310,000); in the data active means inhibition above about 50%
Target sequence (O96028 whole entry, looked up): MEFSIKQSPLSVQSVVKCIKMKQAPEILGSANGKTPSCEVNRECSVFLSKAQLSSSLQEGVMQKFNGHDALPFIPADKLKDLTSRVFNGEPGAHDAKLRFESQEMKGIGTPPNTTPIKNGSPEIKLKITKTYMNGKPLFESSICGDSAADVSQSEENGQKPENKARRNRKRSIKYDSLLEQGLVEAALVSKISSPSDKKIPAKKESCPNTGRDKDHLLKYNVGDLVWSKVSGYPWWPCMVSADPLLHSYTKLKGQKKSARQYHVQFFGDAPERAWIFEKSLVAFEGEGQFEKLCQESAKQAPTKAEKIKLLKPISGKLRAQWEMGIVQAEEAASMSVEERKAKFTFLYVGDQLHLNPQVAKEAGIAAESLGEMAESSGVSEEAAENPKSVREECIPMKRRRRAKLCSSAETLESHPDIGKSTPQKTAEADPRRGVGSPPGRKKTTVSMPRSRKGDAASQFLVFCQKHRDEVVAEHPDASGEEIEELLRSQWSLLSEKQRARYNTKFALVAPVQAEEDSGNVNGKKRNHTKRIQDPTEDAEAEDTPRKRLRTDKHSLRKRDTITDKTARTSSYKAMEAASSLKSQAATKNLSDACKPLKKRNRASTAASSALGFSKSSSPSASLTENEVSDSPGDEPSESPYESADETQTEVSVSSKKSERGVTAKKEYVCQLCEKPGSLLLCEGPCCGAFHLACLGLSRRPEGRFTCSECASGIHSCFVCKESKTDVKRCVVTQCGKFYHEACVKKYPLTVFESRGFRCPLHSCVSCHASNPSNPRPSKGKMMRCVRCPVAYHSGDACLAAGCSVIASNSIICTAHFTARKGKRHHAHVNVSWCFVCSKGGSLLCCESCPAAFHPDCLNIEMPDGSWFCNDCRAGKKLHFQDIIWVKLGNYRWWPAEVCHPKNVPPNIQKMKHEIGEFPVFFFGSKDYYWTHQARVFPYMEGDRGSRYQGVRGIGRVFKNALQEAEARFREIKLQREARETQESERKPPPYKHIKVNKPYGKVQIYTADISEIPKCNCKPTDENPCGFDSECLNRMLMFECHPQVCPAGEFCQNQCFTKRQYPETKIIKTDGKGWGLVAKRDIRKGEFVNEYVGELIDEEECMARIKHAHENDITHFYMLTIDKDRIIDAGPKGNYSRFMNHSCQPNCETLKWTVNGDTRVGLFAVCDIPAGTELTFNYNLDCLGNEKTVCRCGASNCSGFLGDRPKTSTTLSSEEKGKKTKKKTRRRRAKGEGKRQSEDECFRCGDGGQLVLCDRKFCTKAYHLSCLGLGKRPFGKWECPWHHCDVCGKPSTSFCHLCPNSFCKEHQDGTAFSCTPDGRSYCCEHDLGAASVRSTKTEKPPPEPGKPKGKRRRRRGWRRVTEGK
Casp6 inh: blocks human caspase-6 cleavage activity; actives 0.53% (n = 350,000); AID 686996; inhibition, % at 12.5 µM; purified caspase-6, Z-VEID-R110 cleavage fluorescence; P55212;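 active means mean inhibition across replicates at least about 35%, with every replicate also reaching that limit, limit read from the data; inconclusive means only one of the two criteria met; inactive means neither criterion met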;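 further: 0% = median of neutral control wells and 100% = no fluorescence left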
ALR inh: blocks human ALR sulfhydryl oxidase activity; P55789; purified ALR, DTT oxidation, H2O2 HRP-luminol luminescence; inhibition, % (no concentration beside the values); actives 3.8% (n = 290,000); AID 485317;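 active means mean replicate inhibition above about 79%, with every replicate also reaching it, limit read from the data; inconclusive means only one of the two criteria met; inactive means mean below limit and not every replicate reaching it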
CDK5 inh: blocks human CDK5/p35 kinase activity; actives 0.01% (n = 330,000); Q00535+Q15078; inhibition, % at 10 µM; Recombinant CDK5/p35, ADP-Glo luminescence, 60 min;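 active means highest replicate inhibition of at least 50% and at least 75% of replicates reaching 50%; inconclusive means only one of the two criteria met; inactive means both criteria failed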;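 further: plate controls were DMSO neutral control for no effect and GW8510 at 10 µM for full effect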
N-glyco inh: N-linked glycosylation inhibition | reporter increase, % at 12.5 µM | D54 ERlucT glycosylation luciferase reporter, 24 h; percent of 100 nM tunicamycin response | AID 588692 | actives 0.23% (n = 360,000);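 active means mean luciferase reporter signal, scaled so untreated is 0 and the glycosylation-blocking control 100, at or above a set limit in every replicate; inconclusive means mean reaches the limit but not every replicate does; inactive means mean below the limit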;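 further: luciferase carries N-glycosylation sites so blocking glycosylation raises the light; 0% = median of neutral control wells and 100% = median of 100 nM tunicamycin wells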
Mot1-301 SUMO: SUMOylation pathway inhibition by Mot1-301 growth rescue; actives 1% (n = 320,000); S. cerevisiae Mot1-301 growth rescue, ATP luminescence, 38.5C; percent above DMSO median, 100 means doubled; AID 2716; growth rescue, % at 18.8 µM;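 active means every valid replicate shows activation above 250% relative to neutral control wells; inactive means the rest, any valid replicate at or below 250%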;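 further: OY570 slx delta 5 strain wells were the positive control but not used for scaling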
AlphaScreen art: counter-screen for NSD2 inhibitors: AlphaScreen artifacts | shares compounds with NSD2 inh | AlphaScreen artifact counterscreen, preloaded methylated H4 peptide | AC35, µM (series often up to 10 µM), inactives show at the top dose activity change, negative = signal loss | actives 9.4% (n = 1,500) | AID 1053174; call rule not given here
Active calls of the source: *; ? = inconclusive; / = no result shown.

SMILES	NSD2 inh	Casp6 inh	ALR inh	CDK5 inh	N-glyco inh	Mot1-301 SUMO	AlphaScreen art
COc1ccc(C(=O)N2CCN(c3ccccc3OC)CC2)cc1	-3	-5	33	-1	-3	2	/
C[C@@H]1CCCCO[C@H](CN(C)CC2CC2)[C@H](C)CN([C@H](C)CO)C(=O)c2cc(N(C)C)ccc2O1	/	-18	/	/	/	/	/
C[C@@H]1CCCCO[C@@H](CN(C)C)[C@@H](C)CN([C@@H](C)CO)C(=O)c2cc(NC(=O)CCC(F)(F)F)ccc2O1	/	-2	/	/	/	/	/
C[C@@H]1CN([C@@H](C)CO)C(=O)Cc2cc(NC(=O)Nc3ccc(C(F)(F)F)cc3)ccc2O[C@H]1CN(C)S(C)(=O)=O	/	4	/	/	/	/	/
COc1ccc(C2CC(c3ccccc3)=NN2c2ccc(S(N)(=O)=O)cc2)cc1OC (configuration not stated)	-13	2	-17	2	1	-16	/
O=C(NC1CCCCC1)c1ccc(S(=O)(=O)NCc2ccco2)cc1	55*	/	-3	0	-1	-15	-7%
C[C@H]1CN([C@@H](C)CO)C(=O)c2cc(NS(C)(=O)=O)ccc2O[C@@H]1CN(C)Cc1ccc(Oc2ccccc2)cc1	/	-3	/	/	/	/	/
CN(C)c1ncnc2c1ncn2-c1ccccc1	-2	-1	/	1	7	/	/
C[C@H]1CN([C@@H](C)CO)C(=O)c2cc(C#CCc3ccccc3)cnc2O[C@@H]1CN(C)CC1CCCC1	/	0	/	/	/	/	/
CC(NC(=O)COC(=O)c1ccc([N+](=O)[O-])s1)c1ccccc1 (configuration not stated)	66*	/	-8	1	2	-8	-5%
Cc1[nH]n(-c2ccccc2)c(=O)c1C(c1ccc(C(=O)O)cc1)c1c(C)[nH]n(-c2ccccc2)c1=O	57*	24	18	-2	3	7	0%
CCOc1cc(/C=C2/C(=N)N3N=C(C)SC3=NC2=O)ccc1OS(=O)(=O)c1ccc(C)cc1	3	12	20	2	2	12	/
CCN(CC)CCNc1cc(C)nc2c1C(=O)C(=O)C=C2N1CCCCC1	118*	-53	8	-1	-6	-7	1%
O=C(/C=C/c1ccco1)N(c1ccccn1)c1ccccn1	77*	54*	-3	2	2	/	-1%
COc1ccc(C=C(C(C)=O)C(C)=O)cc1OC	-1	/	/	0	4	3	/
C[C@H]1CN([C@@H](C)CO)C(=O)c2cccc(NC(=O)Nc3ccc4c(c3)OCO4)c2O[C@H]1CN(C)S(=O)(=O)c1ccc(F)cc1	/	3	/	/	/	/	/
COc1cccc(=O)c2c(C)n(-c3ccc(C(=O)O)cc3)c(C)c12	79*	26	6	0	0	-6	-8%
Nn1cnnc1N/N=C\c1ccc(-c2ccccc2[N+](=O)[O-])o1	98*	10	/	1	7	/	-5%
S=C1NCN(Cc2ccco2)CN1CCc1ccccc1	53*	0	/	0	1	-16	-3%
CO[C@@H]1CN(C)C(=O)c2cc(NC(=O)C3CC3)ccc2OC[C@@H](C)N(Cc2cccc(F)c2)C[C@H]1C	/	-3	/	/	/	/	/
CC(=O)Nc1ccc(S(=O)(=O)Nc2cccc3[nH]ncc23)cc1	-1	1	-10	1	0	12	/
CCN(CC)C(=O)COC(=O)C1=NN(c2cc(C)ccc2C)C(=O)CC1	59*	-1	-7	-1	6	9	-5%
COc1ccccc1NC(=O)C(C)OC(=O)CCNS(=O)(=O)c1cccc(C(F)(F)F)c1 (configuration not stated)	105*	-2	/	0	4	5	-3%
CO[C@@H](CN(C)C(=O)c1ccc2c(c1)OCO2)[C@@H](C)CN([C@H](C)CO)S(=O)(=O)c1ccc(F)cc1	/	-2	/	/	/	/	/
CCCC(CCC(=O)Nc1cccc([N+](=O)[O-])c1)C(=O)O (configuration not stated)	83*	-1	0	1	4	-2	-1%
Cn1nnnc1Sc1ncnc2scc(-c3ccccc3Br)c12	/	0	-4	1	-4	-7	/
CC(=O)N1CC2(C1)[C@H](c1ccc(-c3ccc(C#N)cc3)cc1)[C@H](CO)N2C(C)=O	/	-1	/	/	/	/	/
COc1cc(NCCCNC(C)C)c2nccc(C)c2c1	107*	88*	/	-1	-2	/	-4%
